# Sampled rows, rich in hits. Any-hit rate of the full collection: about 2.3%.
# EBNA-1 inhibitor – blocks EBNA-1 binding to DNA; EBNA-1 DNA binding, fluorescence polarization; inhibition, % at 14.8 µM; 300,000 tested, 0.34% active; in the data active = inhibition above about 28%
# MsrA inhibitor – inhibitors of bovine MsrA; 360,000 tested, 0.75% active; inhibition, % at 15.5 µM; purified bovine MsrA, absorbance read-out; in the data active = inhibition above about 4.5%;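 also: 0% = vehicle wells with enzyme and 100% = reference inhibitor wells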
# MsrA act – activators of bovine methionine sulfoxide reductase A; purified bovine MsrA, absorbance read-out; activation, % at 10.6 µM; 360,000 tested, 0.3% active; AID 602163; in the data active = activation above about 7.5%;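 also: 0% = vehicle and 100% = reference activator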
# ZTA counter – blocks Epstein-Barr virus ZTA, an EBNA-1 counter-screen | inhibition, % at 11 µM | ZTA-DNA binding, fluorescence polarization | 320,000 tested, 0.15% active; in the data active = inhibition above about 33%
# PP1 inh – PP1-alpha (human) inhibition in PP5 counter-screen | inhibition, % at 6.7 µM | 320,000 tested, 0.9% active | P62136 | purified PP1alpha, OMFP fluorescence | AID 2235;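 active = inhibition above the mean inhibition of all tested compounds plus 3 SD, computed separately for each screening campaign, cut at about 15% in these data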
# PP5 inh – PP5 (human) phosphatase inhibition | P53041 | purified PP5c, OMFP substrate fluorescence | inhibition, % at 6.7 µM | 320,000 tested, 0.18% active | AID 1987;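 active = inhibition above the campaign's mean inhibition across all tested compounds plus 3 SD, cut at about 9.5% in these data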;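 also: 0% = DMSO only and 100% = 100 µM cantharidin control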
# Target sequence (P53041 whole entry, looked up): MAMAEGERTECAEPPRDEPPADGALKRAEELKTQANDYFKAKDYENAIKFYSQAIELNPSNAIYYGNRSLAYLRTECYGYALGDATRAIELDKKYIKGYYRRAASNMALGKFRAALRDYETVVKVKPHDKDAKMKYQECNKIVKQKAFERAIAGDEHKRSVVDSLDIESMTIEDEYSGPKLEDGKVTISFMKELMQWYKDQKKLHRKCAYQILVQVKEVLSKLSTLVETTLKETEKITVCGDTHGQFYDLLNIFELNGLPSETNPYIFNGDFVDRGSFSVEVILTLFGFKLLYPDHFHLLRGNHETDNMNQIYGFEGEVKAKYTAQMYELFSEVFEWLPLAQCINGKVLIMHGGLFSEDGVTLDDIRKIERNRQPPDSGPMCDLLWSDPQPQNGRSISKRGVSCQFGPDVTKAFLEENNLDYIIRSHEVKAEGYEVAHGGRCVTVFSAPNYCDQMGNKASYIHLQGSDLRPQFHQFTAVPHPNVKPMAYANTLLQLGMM
# EBNA-1 inh conf – EBNA-1 (EBV) inhibition, confirmation; shares compounds with EBNA-1 inhibitor; Recombinant EBNA-1 DBD, Cy5-DNA fluorescence polarization; inhibition, % at 14.8 µM; 830 tested, 35% active; AID 2292;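 active = mean inhibition across replicates above a set limit taken from the earlier primary screen, cut at about 28% in these data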;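 also: plate controls were EBNA-1 protein with DMSO for no effect and wells lacking EBNA-1 for full effect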
# ZTA DNA inh trip – blocks Epstein-Barr virus ZTA in triplicate, EBNA-1 counter-screen | inhibition, % at 11.1 µM | shares compounds with EBNA-1 inhibitor | AID 2328 | Zta-ZRE DNA binding, Cy5 fluorescence polarization | 830 tested, under 10 active;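 active = mean inhibition over triplicates above a set limit taken from the primary EBNA-1 screen, cut at about 37% in these data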;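 also: purified full length Zta protein with Cy5 labeled ZRE DNA probe; 0% = Zta with DMSO and 100% = wells lacking Zta protein; inhibitors lower polarization by freeing the labeled DNA probe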
# An asterisk follows results filed as active; / = no result given.
SMILES,EBNA-1 inhibitor,MsrA inhibitor,MsrA act,ZTA counter,PP1 inh,PP5 inh,EBNA-1 inh conf,ZTA DNA inh trip
O=C(NCC1CCCO1)C1CCCN(S(=O)(=O)c2cc(Cl)ccc2Cl)C1 (stereo unspecified),13,-1,-4,-1,-2,2,/,/
Cc1ccc(S(=O)(=O)/N=C(\N)Nc2nc(C)c3cc(C)c(C)cc3n2)cc1,38*,1,0,8,11,0,0,-12
Cc1nn(-c2ccccc2)c2sc(C(=O)NNC(=O)COc3cccc4ccccc34)cc12,-12,0,-1,-5,9,-7,/,/
O=C(c1ccc(CN2CCc3ccccc3C2)cc1)N1CCc2ccccc2C1,38*,0,-3,2,-4,1,-16,-5
O=C1C(Cl)=C(NCCc2ccccc2)C(=O)N1CCc1ccccc1,-9,-1,-1,-9,4,-1,/,/
O=C(CCC(=O)Nc1ccc(Br)cc1)N/N=C/c1ccc(F)cc1,34*,1,-5,13,-2,-2,19,12
CCN(CC)CCN1C(=O)C(O)=C(C(=O)c2cc3cccc(OC)c3o2)C1c1ccc(F)cc1 (stereo unspecified),-15,0,-3,1,1,3,/,/
COCCCNC(=O)c1ccc(Cn2c(=O)c3ccccc3n(Cc3ccccc3C#N)c2=O)cc1,33*,0,-1,6,-1,1,11,1
CCOc1cc(C=O)ccc1OCc1cc(=O)n2cc(C)ccc2n1,-1,-1,-3,-4,0,-2,/,/
CCCCn1c(N)c(N(CCC(C)C)C(=O)c2cc(-c3ccco3)nc3ccccc23)c(=O)[nH]c1=O,51*,2,-3,-3,3,1,-16,3
O=C(Nc1ccc2c(c1)CCC2)c1cc(=O)[nH]c2ccccc12,51*,-1,-2,11,4,0,29*,-16
COc1cccc(-n2nnc3c(=O)n(Cc4ccc(Br)cc4)cnc32)c1,35*,-1,-1,7,-2,1,7,8
CCOc1cccc(C=NNC(=O)C(=O)Nc2cccc(C(F)(F)F)c2)c1O,/,2,/,/,/,/,/,/
COC(=O)Cc1c(C)c2ccc(OC3CCCCC3=O)c(C)c2oc1=O (stereo unspecified),125*,1,-2,24,-8,-2,-1,-4
O=C(Cc1cccc2ccccc12)Nc1ccc(-c2cc3ccccc3oc2=O)cc1,29*,5.3*,-2,5,17*,0,22,7
O=c1c2cc(N3CCOCC3)ccc2[nH]c(=S)n1Cc1cccc(Cl)c1,30*,0,3,1,-4,3,7,7
O=C(NCCCCCCNC(=O)c1ccc(Br)s1)c1ccc(Br)s1,53*,1,-1,10,0,1,26,7
CCOc1nc(-c2ccc(Cl)cc2)nc2ccccc12,0,-1,3,-1,3,0,/,/
COc1cccc(Cn2c(=S)[nH]c3ccc(N4CCOCC4)cc3c2=O)c1,29*,1,-2,-4,4,3,8,-11
CCOC(=O)c1ccc(CNC(=O)CSc2nc(NC(=O)c3ccccc3)c3c(C)c(C)oc3n2)cc1,40*,0,1,-6,-2,1,4,-2
Cn1ccc2c(-c3ccc4[nH]ccc4c3)cc3c(c21)C1CCC3O1 (stereo unspecified),/,1,-5,/,/,/,/,/
Cc1ccc(NC(=O)c2ccc(OCc3c(C)noc3C)cc2)cc1C,/,0,-6,/,/,/,/,/
NC(=O)c1c(NC(=O)c2cccc(N3C(=O)CCC3=O)c2)sc2c1CCCCC2,-2,0,-3,-9,-6,0,/,/
Cc1cccc2c1NC(=O)C2(c1ccc(O)cc1)c1ccc(O)cc1,15,-1,-10,21,5,3,/,/
CC(C)(C)OC(=O)NCC(=O)Oc1cc2oc(=O)cc(-c3ccccc3)c2cc1Cl,3,2,-5,-1,1,2,/,/
CCn1c(SCc2nc3scc(-c4ccccc4)c3c(=O)[nH]2)nnc1-c1cccs1,0,-1,-1,-10,9,3,/,/
COc1cc(CNC2CCCCCCC2)cc(Cl)c1OC,90*,0,-1,2,-3,0,-3,2
